The results in this text go back to PubChem BioAssay (NCATS).

Inconclusive results are not listed. Entries that show only a call come without a potency. Unmarked numbers belong to inactive results. Active and inactive are the calls of the source. Calls follow the shape of the dose curve; as a rule, active = well fitted curve in the direction sought with a large enough effect; inconclusive = small, poorly fitted or top-dose-only effect, or another doubt; inactive = no such curve, though single readings can be large; an effect the other way counts as inactive or inconclusive.

Assay [1] is described as follows: qHTS Assay for Identifying Gametocytocidal Compounds (AID 743244).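 Also: actives lower the fluorescent signal which means gametocytes are killed.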 As to conditions: P. falciparum 3D7 stage III-V gametocytes, alamarBlue, 72 h; max response: hits give low values. In a few lines:
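P. falciparum 3D7 stage III–V gametocytes (20,000 cells/well) were exposed to compounds for 72 h at 37 °C, 5% CO2. AlamarBlue was then added for 24 h; decreased resorufin fluorescence (Ex 525/Em 598 nm) indicated loss of viability.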
(In general: In qHTS, concentration-response curves come from the screen itself.)

Assay [2] in a line: qHTS assay for measurement of the activity of small molecule inhibitors on Zika virus induced Caspase-3 activity in human iPSC derived neural progenitor cells (hNPCs) (AID 1224857). Also: nearly all actives have a fitted effect of over 65% in size. As to conditions: hNPCs ZIKV-induced caspase-3/7, Caspase-Glo luminescence, 6 h; series mostly up to 45.7 µM. The gist of the method:
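hNPCs seeded 350 cells/well, cultured 16–20 h; compounds added 1 h before ZIKV (2 FFU/cell), 37 C 6 h. Caspase-Glo 3/7 luminescence after 30 min RT; % inhibition from induction scaled to uninfected (0%) and infected (100%) wells.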

In the case of `CC[N+](C)(CC)CCOC(=O)C(O)(c1ccccc1)C1CCCCC1` (stereo not given), in assay [1], the max response is -1.51%. Also, in assay [2], the Potency result was “inactive”.
The matching figures for `O=C(O)CCc1nc2ccccc2[nH]1`: 8.17% and “inactive”.
In the case of `CC(=O)OC[C@H]1O[C@@H](n2ncc(=O)[nH]c2=O)[C@H](OC(C)=O)[C@@H]1OC(C)=O`, the max response in assay [1] is 13.3%. In addition, the Potency result in assay [2] is “inactive”.
For the compound `O=C(Nc1cccc(C2=NCCN2)c1)Nc1cccc(C2=NCCN2)c1`, in assay [1], the max response was -7.84%. In addition, in assay [2], the Potency result is “inactive”.
As to `CC(=O)NC(=O)c1ccccc1O`, the max response in assay [1] was -9.03%. Moreover, the Potency result in assay [2] was “inactive”.
Take `CC(C)n1c(/C=C/[C@@H](O)C[C@@H](O)CC(=O)O)c(-c2ccc(F)cc2)c2ccccc21`: the max response in assay [1] was -9.47%. Further, the Potency entry in assay [2] was “inactive”.
Regarding `NS(=O)(=O)c1cc(C(=O)O)cc(N2CCCC2)c1Oc1ccccc1`, the max response in assay [1] is -3.9%. The Potency entry in assay [2] was “inactive”.
Consider `CN(C)CCN1C(=O)c2ccccc2N(C)c2ccccc21`, for which the max response in assay [1] was -0.0527%. Further, the Potency result in assay [2] was “inactive”.
As for `CCOc1cc(OCC)c(C(=O)CCC(=O)O)cc1OCC`, in assay [1], the max response was 11%. In addition, in assay [2], the Potency entry was “inactive”.
As to `NS(=O)(=O)c1ccc(Cl)c(S(N)(=O)=O)c1`, the max response in assay [1] was -1.41%. Moreover, the Potency entry in assay [2] was “inactive”.
